A short description of test [1]: AP1 Signaling Pathway (AID 357; active means well fitted curve in either direction with a large enough effect, not every such curve was filed as active;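 further: ME-180 reporter cells stimulated with EGF at its EC50 level; on the % scale 0 is the no-effect control and ±100 the full control effect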). The following applies: ME-180 AP-1-bla reporter, EGF-induced, beta-lactamase ratio, 5 h; at 7.69 µM (top of the series) unless noted. An outline of the steps: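 Titration-series screen for positive or negative modulators of EC50 EGF-induced signaling in ME-180 cells carrying an AP-1-driven beta-lactamase reporter. After 5 hours at 37 degrees Celsius, CCF4 460nm/530nm emission ratio gave %Activity; AC50 values derived.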

A short description of test [2]: NFAT Signaling Pathway (AID 444; active means well fitted curve in either direction with a large enough effect, not every such curve was filed as active;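 further: carbachol stimulus at about its EC50 of 1 µM final; on the % scale 0 is the no-effect control and ±100 the full control effect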). The following applies: Jurkat NFAT-bla M1, carbachol, beta-lactamase ratio, 5 h; at 7.69 µM (top of the series) unless noted. In a few lines: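 Jurkat cells with NFAT-driven β-lactamase reporter and co-expressed M1 receptor, stimulated with carbachol (final 1 uM, ~EC50), compound titration, 5 h at 37 °C. CCF4 loaded 1 h at RT; 460/530 nm ratio gave %activity and AC50.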

Test [3] in a line: Stat Signaling Pathway (AID 446; active means well fitted curve in either direction with a large enough effect, not every such curve was filed as active;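 further: ME-180 cervical cancer cells given 40 pM IL-6 alongside compound; SIE-controlled beta-lactamase reporter measured as 460/530 nm FRET emission ratio; on the % scale 0 is the no-effect control and ±100 the full control effect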). The following applies: ME-180 (cervical carcinoma) SIE beta-lactamase reporter, IL-6 stimulated, 5 h; at 7.69 µM (top of the series) unless noted. An outline of the steps:
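ME-180 SIE-bla cells; overnight plating; cpd + IL-6 40 pM, 5 h, 37 C; LiveBLAzer 2.5 h RT; 460/530 nm emission ratio. Normalized to 300 pM IL-6 and 125 nM JAK inhibitor controls.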

The target of test [4] is Glucocorticoid receptor (Homo sapiens) (UniProt P04150). Put plainly: GR-GFP Redistribution (AID 450;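 active means compounds whose dose series gives a full or clear partial fitted curve of increased nuclear translocation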; further: potency means the concentration at half of the fitted maximal effect). The following applies: U2OS GR-GFP nuclear translocation, laser cytometry, 2 h.
In test [5] the target is Calcium and integrin-binding protein 1 (Homo sapiens) (UniProt Q99828). The experiment in a line: Primary qHTS for Identification of Calcium Integrin Binding Protein 1 (CIB1) Competitor (AID 1508620).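 Further: GST tagged CIB1 binding a fluorescein labelled alphaIIb integrin peptide tracer; top concentration of the series differs between compounds; on the % scale 0 is the no-effect control and ±100 the full control effect.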 In a few lines:
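Fluorescence polarization competition: GST-tagged CIB1 (1 uM final) preincubated with compound 15 min at room temperature, then FITC-labelled alphaIIb peptide (100 nM final) added. After 15 min at room temperature, polarization read at Ex 480/Em 540.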

The target in test [6] is Mitogen-activated protein kinase 10 (Mus musculus) (UniProt Q61831). The experiment in a line: JNK3 AlphaScreen Assay (AID 530; active means well fitted curve in either direction with a large enough effect, not every such curve was filed as active). In a few lines: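 qHTS format: compounds tested as titrations against IL-1beta/TNF-alpha-activated HepG2 lysate JNK3 with biotin-GST-cJun substrate and 10 uM ATP at room temperature. Loss of anti-phospho-cJun AlphaScreen signal indicates inhibition.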

The target of test [7] is Cytochrome P450 3A4 (Homo sapiens) (UniProt P08684). The experiment in a line: qHTS Assay for Inhibitors and Substrates of Cytochrome P450 3A4 (AID 884). Further: on the % scale 0 is the no-effect control and ±100 the full control effect; nearly all actives have a fitted effect of over 50% in size. An outline of the steps: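 20 nM human CYP3A4 with 25 uM Luciferin-PPXE (at KM) in 200 mM KPO4, preincubated 10 min with compound; NADPH regeneration started a 60 min RT reaction. Luciferin detected by luminescence, normalized to 57 uM ketoconazole as full inhibition.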

Test [8] deals with Rap guanine nucleotide exchange factor 3 (Homo sapiens) (UniProt O95398). Put plainly: Confirmatory qHTS for agonist of cAMP-regulated guanine nucleotide exchange factor 3 (EPAC1) (AID 1645881).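 Further: EPAC1 catalysed release of BODIPY-GDP from Rap1B seen as fluorescence loss; 100% = effect of cAMP agonist control; nearly all actives have a fitted effect of over 75% in size.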
Test [9] concerns the target Rap guanine nucleotide exchange factor 4 (Homo sapiens) (UniProt Q8WZA2). The experiment in a line: Confirmatory qHTS for agonist of cAMP-regulated guanine nucleotide exchange factor 4 (EPAC2) (AID 1645884).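 Further: nucleotide exchange releases bodipy-GDP from Rap1 and this lowers its fluorescence; on the % scale 0 is the no-effect control and ±100 the full control effect; nearly all actives have a fitted effect of over 65% in size.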
For test [10] the target is unchanged. The experiment in a line: Confirmatory qHTS for antagonist of cAMP-regulated guanine nucleotide exchange factor 4 (EPAC2) (AID 1645885). Further: on the % scale 0 is the no-effect control and ±100 the full control effect; nearly all actives have a fitted effect of over 25% in size.
In test [11] the target is Rap guanine nucleotide exchange factor 3 (Homo sapiens) (UniProt O95398). The experiment in a line: Counterscreen qHTS for antagonist of cAMP-regulated guanine nucleotide exchange factor 3 (EPAC1) (AID 1645888).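 Further: fluorescence loss as bound BODIPY-GDP is released from Rap1B; % of control where 0% means no effect.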 In a few lines: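 Rap1B–BODIPY-GDP (250 nM) with 50 uM GDP; compounds pin-transferred to 9.74 nM–152 uM final (activator) or from 7.32 nM upwards (inhibitor). Fluorescence Ex/Em 480/540 nm read at 5 and 30 min, then after adding cAMP or buffer, at room temperature.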

Test [12] can be described thus: qHTS profiling of the MIPE4 collection as inhibitors of Plasmodium falciparum (3D7) proliferation (AID 743344; call rule not given here;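 further: scaled between DMSO vehicle wells and 0.29 µM artemisinin as full inhibition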). The following applies: P. falciparum 3D7 in erythrocytes, SYBR Green DNA fluorescence, 72 h; at 28.5 µM (top of the series). An outline of the steps: (§1)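 Erythrocytes infected with P. falciparum (0.3% parasitemia, 2.5% hematocrit) incubated with compounds 72 h at 37 C, 5% CO2. Lysis with saponin/Triton buffer containing SYBR Green I, overnight at room temperature in the dark; DNA fluorescence (485/535 nm) normalised to 0.29 uM artemisinin and DMSO.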

The nature of test [13]: qHTS profiling of the MIPE4 collection as inhibitors of Plasmodium falciparum (DD2) proliferation (AID 743345; call rule not given here). The following applies: P. falciparum Dd2 in erythrocytes, SYBR Green DNA, 72 h; at 28.5 µM (top of the series). An outline of the steps: as §1
Test [14] can be described thus: qHTS profiling of the MIPE4 collection as inhibitors of Plasmodium falciparum (DD2) proliferation (Rep 2) (AID 743346; call rule not given here). The following applies: P. falciparum Dd2 in erythrocytes, SYBR Green DNA, 72 h; at 28.5 µM (top of the series). In a few lines:
as §1

Test [15] in a line: qHTS profiling of the MIPE4 collection as inhibitors of Plasmodium falciparum (HB3) proliferation (AID 743347; call rule not given here;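 further: plate controls were DMSO vehicle wells for no effect and artemisinin wells for full effect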). The following applies: P. falciparum HB3 in erythrocytes, SYBR Green DNA, 72 h; at 28.5 µM (top of the series). An outline of the steps:
as §1

In test [16] the target is Glutathione peroxidase 1 (Homo sapiens) (UniProt P07203). Put plainly: Primary qHTS Assay for Inhibitors of Recombinant Selenoprotein Glutathione Peroxidase 1 (GPX1) (AID 1845191). Further: on the % scale 0 is the no-effect control and ±100 the full control effect; nearly all actives have a fitted effect of over 65% in size. In a few lines: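 GR-coupled assay: compounds preincubated 30 min at room temperature with GPX1, then reaction started with CHP; final 10 nM GPX1, 1 mM GSH, 0.5 mM CHP, 0.5 mM NADPH, 100 nM GR, 0.01% BSA, pH 7.5 Tris buffer. NADPH fluorescence (340/450 nm) read at 0 and 15 min.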

Molecules are shown by their SMILES. Records with an inconclusive call do not appear. Calls of active or inactive are those of the source. Unless noted, the call rests on the fitted dose curve; in most records, active means well fitted curve in the direction sought with a large enough effect; inconclusive means small, poorly fitted or top-dose-only effect, or another doubt; inactive means no such curve, though single readings can be large; an effect the other way counts as inactive or inconclusive.

Chain of Calcium and integrin-binding protein 1 (Homo sapiens) (Q99828 whole entry, looked up): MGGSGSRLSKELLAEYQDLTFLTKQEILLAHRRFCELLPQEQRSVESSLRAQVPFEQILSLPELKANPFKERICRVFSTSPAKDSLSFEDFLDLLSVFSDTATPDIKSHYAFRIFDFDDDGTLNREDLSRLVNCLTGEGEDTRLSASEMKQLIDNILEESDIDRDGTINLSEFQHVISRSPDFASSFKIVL
Chain of Rap guanine nucleotide exchange factor 3 (Homo sapiens) (O95398 whole entry, looked up): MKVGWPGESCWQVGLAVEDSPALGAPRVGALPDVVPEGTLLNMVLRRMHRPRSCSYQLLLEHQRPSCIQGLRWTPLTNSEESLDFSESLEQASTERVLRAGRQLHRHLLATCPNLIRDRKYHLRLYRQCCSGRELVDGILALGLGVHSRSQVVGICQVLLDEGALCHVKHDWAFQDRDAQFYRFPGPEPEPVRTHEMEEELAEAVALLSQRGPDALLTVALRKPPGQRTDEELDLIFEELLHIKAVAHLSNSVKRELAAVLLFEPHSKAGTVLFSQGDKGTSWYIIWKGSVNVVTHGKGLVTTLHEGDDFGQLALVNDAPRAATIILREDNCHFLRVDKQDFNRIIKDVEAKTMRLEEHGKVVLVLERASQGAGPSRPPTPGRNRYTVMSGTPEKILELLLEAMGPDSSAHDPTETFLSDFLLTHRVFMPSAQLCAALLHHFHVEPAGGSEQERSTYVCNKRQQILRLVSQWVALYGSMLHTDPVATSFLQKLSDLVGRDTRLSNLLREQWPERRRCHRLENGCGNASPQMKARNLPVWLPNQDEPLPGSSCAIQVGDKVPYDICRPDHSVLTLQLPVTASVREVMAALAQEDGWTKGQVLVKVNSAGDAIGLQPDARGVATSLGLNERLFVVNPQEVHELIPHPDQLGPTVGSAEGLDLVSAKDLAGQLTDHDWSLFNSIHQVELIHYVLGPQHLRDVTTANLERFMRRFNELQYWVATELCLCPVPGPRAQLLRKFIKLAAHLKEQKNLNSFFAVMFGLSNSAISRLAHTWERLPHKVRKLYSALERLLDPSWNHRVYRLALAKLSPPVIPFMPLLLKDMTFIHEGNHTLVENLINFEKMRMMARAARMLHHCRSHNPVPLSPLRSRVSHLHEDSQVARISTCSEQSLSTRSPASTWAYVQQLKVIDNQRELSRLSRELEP
Chain of Rap guanine nucleotide exchange factor 4 (Homo sapiens) (Q8WZA2 whole entry, looked up): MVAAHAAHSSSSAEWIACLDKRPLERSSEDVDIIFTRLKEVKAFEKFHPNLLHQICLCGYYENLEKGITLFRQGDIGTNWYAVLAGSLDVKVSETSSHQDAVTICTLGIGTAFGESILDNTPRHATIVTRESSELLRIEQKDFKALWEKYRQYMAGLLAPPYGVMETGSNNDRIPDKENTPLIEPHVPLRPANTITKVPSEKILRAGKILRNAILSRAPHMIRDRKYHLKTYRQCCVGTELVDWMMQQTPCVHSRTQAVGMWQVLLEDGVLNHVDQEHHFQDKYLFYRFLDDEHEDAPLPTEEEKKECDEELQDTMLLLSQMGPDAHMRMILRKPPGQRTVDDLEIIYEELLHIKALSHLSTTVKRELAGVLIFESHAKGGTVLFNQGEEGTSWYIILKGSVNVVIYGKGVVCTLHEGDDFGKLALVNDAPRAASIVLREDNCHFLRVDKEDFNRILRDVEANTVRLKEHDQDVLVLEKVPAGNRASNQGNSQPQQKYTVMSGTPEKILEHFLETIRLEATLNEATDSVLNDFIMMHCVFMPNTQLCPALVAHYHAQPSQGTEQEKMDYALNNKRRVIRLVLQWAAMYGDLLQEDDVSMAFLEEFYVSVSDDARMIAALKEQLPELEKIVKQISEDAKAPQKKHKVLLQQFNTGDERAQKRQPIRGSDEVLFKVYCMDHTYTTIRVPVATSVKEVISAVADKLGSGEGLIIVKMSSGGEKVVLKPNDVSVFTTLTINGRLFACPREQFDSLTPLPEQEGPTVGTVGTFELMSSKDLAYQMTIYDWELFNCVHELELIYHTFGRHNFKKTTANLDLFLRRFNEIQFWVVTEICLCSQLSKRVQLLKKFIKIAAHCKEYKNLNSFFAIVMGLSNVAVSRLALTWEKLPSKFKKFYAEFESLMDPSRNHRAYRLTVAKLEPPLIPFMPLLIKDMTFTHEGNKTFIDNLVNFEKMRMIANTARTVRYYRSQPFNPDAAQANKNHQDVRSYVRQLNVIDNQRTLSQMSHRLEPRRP
Chain of Cytochrome P450 3A4 (Homo sapiens) (P08684 whole entry, looked up): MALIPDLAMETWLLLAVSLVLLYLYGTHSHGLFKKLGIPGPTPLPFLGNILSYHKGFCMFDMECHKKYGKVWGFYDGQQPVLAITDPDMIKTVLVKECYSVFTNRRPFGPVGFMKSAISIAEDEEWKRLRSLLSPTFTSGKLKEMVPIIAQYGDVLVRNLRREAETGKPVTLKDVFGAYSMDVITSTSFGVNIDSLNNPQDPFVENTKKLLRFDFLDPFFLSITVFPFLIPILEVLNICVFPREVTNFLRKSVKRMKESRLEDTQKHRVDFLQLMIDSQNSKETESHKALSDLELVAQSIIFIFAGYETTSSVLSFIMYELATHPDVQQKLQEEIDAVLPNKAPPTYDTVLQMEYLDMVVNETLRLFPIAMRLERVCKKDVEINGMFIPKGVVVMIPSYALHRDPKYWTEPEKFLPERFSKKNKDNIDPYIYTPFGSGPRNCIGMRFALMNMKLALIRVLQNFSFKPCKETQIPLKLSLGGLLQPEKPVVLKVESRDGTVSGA
Chain of Glutathione peroxidase 1 (Homo sapiens) (P07203 whole entry, looked up): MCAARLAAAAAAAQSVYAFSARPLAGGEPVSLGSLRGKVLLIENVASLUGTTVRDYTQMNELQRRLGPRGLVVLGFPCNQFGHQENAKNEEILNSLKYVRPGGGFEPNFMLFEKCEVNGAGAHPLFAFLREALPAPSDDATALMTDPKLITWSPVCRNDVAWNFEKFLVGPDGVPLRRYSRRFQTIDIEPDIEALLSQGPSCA
Chain of Glucocorticoid receptor (Homo sapiens) (P04150 whole entry, looked up): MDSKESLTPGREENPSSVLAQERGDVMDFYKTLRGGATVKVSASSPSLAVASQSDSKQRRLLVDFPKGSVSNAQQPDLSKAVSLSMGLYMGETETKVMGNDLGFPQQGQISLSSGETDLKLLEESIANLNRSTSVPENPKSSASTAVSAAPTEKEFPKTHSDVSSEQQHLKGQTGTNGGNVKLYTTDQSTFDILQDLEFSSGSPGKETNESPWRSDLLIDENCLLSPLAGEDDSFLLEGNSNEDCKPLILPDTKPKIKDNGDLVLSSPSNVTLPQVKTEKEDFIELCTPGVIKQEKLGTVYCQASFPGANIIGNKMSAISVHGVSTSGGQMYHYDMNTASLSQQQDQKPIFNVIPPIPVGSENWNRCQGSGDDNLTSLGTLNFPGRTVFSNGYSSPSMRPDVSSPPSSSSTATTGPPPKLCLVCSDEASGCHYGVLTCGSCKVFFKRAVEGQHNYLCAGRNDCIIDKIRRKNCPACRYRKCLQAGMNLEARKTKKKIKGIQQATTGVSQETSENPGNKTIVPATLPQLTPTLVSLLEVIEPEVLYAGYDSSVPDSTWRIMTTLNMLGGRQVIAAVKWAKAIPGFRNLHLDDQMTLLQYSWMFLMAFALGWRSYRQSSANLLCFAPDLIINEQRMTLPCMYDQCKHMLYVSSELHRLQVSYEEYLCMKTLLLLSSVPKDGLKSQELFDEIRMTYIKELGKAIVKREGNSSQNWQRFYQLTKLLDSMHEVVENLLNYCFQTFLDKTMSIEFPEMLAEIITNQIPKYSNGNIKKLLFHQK

As for `CNc1oc(-c2cccs2)nc1C#N`, the activity change, negative = inhibition in test [1] is 3.62% [at 17.2 µM] (inactive); in test [2] it was 11.4% [at 17.2 µM] (inactive). Further, in test [3], the activity, negative = inhibition was -2.1% [at 17.2 µM] (inactive). In addition, the Potency in test [4] was > 20.6 µM (inactive). In addition, the Potency result in test [5] was “inactive”.

Turning to `CCN(CC)CCCCn1c(-c2ccccc2)nc2c(Nc3ccccc3)nc(C)nc21`, the compound was classed as inactive in [6]. The Potency result in [7] and in test [5] was “inactive” each time.

`O=C(CSc1nnc(-c2cccc(S(=O)(=O)N3CCCC3)c2)n1-c1ccccc1)Nc1ccc(C(=O)O)cc1`: the Potency result in [5] is “inactive”. Besides, the result in [8] and in test [11] was inactive. For the same compound, the activation in [9] is -2.44% [at 17.1 µM] (inactive). Further, the activity change, negative = inhibition in test [10] is -11.1% [at 12.7 µM] (inactive).

Regarding `CC(C)(C)n1nc(Cc2cccc3ccccc23)c2c(N)ncnc21`, the parasite growth, % of DMSO control in test [12] came to 23.2%. This compound also had a parasite growth remaining, % of DMSO control (lower = more inhibition) in test [13] of 58%. Besides, the parasite growth, % of control (lower = inhibition) in test [14] was 52.6%. For the same compound, in [15], the growth, % of control worked out at 12.7%. Also, the Potency result in [5] and in test [16] was “inactive” each time.
